Measured values as given in the supplement of paper PMC11732987, “Enantioselective OTUD7B fragment discovery through chemoproteomics screening and high-throughput optimisation” (Communications Chemistry, 2025).

Legend:
Experiment in all cases: log2 ratio of Biotin-Ahx-Ub-VS probe labelling (fragment/DMSO); higher = less target engagement (more negative = stronger competition), active = hit call of the paper (q ≤ 0.05, log2 ratio ≤ -1)
Conditions in all cases: compound concentration: 200 uM; treatment time: 3 h
USP34 = USP34 (UniProt Q70CQ2)
How it was run: (§1)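 Labelling with Biotin-Ahx-Ub-VS (0.5 µM final, 1 h) followed a 3 h triplicate treatment of HEK293T lysate (495 µg per sample, Tris/CHAPS/IGEPAL buffer with protease inhibitors) with fragment at 200 µM or vehicle. Labelled DUBs were NeutrAvidin-enriched, digested with LysC and trypsin, and run by diaPASEF LC-MS/MS. The values, average log2 fragment/vehicle ratios by unpaired t-test, come from global-median-normalised Spectronaut label-free quantities. Proteins with ≥2 unique peptides were used.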

USP36 = molecular target: T1, USP36 (UniProt Q9P275)
T1 sequence (whole entry): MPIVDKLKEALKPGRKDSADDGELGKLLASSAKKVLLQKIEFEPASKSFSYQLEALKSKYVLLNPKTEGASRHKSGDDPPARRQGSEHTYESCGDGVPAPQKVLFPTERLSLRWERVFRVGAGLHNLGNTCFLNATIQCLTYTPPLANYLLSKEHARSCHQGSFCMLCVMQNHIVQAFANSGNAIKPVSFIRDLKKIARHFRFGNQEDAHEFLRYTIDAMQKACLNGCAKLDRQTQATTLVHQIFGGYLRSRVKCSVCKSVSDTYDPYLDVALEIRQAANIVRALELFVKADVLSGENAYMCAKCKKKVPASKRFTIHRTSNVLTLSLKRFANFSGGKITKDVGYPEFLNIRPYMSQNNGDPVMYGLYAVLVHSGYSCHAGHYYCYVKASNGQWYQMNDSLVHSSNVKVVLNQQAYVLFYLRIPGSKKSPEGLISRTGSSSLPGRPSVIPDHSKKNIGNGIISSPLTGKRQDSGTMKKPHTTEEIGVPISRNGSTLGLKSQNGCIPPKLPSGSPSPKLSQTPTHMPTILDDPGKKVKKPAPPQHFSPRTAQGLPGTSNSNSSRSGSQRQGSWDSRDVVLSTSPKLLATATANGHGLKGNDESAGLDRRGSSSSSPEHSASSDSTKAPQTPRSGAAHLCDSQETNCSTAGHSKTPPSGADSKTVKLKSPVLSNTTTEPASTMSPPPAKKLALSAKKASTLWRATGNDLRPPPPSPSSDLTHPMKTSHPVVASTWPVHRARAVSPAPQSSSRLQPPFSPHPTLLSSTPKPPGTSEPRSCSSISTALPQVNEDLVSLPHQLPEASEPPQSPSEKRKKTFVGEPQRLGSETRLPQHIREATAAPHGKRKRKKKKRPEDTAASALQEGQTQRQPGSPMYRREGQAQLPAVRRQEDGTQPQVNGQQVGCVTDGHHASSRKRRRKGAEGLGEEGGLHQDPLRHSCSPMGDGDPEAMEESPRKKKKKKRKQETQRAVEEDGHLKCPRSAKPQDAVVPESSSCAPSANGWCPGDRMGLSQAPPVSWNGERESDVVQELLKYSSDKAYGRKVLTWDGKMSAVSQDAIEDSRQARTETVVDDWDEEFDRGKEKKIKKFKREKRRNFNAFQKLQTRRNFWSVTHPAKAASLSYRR
How it was run: as §1

USP38 = molecular target: T2, USP38 (UniProt Q8NB14)
T2 sequence (whole entry): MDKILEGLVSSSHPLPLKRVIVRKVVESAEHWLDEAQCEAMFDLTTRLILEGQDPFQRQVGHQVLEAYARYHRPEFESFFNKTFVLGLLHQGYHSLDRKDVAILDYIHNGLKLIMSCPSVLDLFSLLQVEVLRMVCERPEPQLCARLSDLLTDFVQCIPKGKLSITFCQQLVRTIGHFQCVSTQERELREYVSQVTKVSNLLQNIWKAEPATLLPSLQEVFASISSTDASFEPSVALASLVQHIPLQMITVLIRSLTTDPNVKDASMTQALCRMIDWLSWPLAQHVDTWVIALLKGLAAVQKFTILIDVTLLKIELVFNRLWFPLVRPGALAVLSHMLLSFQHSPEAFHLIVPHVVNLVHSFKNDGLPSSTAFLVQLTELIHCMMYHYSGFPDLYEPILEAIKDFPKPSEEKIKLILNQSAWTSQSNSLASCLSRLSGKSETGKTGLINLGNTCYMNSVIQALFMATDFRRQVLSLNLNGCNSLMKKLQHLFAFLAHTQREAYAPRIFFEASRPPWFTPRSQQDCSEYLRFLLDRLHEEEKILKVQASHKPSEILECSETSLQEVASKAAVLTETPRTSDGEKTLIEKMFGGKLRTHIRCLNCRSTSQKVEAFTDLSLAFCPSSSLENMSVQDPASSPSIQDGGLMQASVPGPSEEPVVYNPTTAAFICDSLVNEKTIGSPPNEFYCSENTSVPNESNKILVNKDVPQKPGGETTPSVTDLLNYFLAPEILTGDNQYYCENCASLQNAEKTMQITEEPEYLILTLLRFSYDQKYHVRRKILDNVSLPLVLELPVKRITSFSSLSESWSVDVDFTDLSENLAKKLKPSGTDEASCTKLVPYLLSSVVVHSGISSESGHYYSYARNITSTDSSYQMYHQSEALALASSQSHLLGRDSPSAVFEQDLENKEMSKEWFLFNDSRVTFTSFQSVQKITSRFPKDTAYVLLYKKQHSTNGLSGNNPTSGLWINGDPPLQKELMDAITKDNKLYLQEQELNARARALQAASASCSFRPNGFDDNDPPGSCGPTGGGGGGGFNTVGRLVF
How it was run: as §1

USP39 = molecular target: T3, USP39 (UniProt Q53GS9)
T3 sequence (whole entry): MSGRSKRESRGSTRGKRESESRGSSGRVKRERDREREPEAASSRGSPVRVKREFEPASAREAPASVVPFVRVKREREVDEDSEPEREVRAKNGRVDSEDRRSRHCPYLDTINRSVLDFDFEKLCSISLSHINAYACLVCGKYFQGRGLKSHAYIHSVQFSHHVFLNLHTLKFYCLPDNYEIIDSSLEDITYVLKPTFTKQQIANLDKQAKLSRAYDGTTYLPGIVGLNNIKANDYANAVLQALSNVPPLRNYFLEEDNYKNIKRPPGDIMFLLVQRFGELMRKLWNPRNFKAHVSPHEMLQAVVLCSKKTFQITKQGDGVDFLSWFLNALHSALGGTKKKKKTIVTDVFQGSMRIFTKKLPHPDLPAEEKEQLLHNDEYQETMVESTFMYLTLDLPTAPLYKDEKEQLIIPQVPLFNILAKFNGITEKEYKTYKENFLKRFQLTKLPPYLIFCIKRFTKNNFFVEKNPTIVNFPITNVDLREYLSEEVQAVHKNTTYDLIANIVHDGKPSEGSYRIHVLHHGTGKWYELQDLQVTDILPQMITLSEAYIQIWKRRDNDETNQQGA
How it was run: as §1

USP4 = molecular target: T4, USP4 (UniProt Q13107)
T4 sequence (whole entry): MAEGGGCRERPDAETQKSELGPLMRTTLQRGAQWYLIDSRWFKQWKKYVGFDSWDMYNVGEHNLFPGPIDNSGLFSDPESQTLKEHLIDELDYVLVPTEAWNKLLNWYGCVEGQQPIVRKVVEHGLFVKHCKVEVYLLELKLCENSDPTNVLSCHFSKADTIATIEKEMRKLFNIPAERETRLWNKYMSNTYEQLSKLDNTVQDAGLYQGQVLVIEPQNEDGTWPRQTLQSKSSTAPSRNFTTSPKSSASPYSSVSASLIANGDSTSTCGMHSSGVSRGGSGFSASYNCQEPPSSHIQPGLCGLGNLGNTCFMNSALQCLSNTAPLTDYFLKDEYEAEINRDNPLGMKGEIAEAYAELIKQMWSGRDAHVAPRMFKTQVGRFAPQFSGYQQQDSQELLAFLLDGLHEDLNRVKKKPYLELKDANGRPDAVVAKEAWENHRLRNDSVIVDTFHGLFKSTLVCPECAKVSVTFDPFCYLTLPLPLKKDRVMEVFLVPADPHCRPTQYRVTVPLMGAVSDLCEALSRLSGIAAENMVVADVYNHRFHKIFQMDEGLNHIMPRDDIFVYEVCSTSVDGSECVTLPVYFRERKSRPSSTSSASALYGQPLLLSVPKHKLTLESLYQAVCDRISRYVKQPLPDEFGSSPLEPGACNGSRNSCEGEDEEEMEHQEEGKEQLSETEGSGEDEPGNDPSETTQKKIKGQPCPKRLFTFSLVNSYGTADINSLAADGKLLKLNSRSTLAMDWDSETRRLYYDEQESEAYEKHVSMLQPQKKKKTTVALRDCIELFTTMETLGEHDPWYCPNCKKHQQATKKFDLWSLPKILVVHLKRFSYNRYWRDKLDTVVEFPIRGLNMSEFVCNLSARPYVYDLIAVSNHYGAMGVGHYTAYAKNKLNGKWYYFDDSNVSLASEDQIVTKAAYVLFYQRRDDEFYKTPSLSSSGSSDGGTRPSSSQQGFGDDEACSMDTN
How it was run: as §1

Measured: log2 ratio of Biotin-Ahx-Ub-VS probe labelling

Sequence of USP34 (Q70CQ2 whole entry, the tested form may be a part): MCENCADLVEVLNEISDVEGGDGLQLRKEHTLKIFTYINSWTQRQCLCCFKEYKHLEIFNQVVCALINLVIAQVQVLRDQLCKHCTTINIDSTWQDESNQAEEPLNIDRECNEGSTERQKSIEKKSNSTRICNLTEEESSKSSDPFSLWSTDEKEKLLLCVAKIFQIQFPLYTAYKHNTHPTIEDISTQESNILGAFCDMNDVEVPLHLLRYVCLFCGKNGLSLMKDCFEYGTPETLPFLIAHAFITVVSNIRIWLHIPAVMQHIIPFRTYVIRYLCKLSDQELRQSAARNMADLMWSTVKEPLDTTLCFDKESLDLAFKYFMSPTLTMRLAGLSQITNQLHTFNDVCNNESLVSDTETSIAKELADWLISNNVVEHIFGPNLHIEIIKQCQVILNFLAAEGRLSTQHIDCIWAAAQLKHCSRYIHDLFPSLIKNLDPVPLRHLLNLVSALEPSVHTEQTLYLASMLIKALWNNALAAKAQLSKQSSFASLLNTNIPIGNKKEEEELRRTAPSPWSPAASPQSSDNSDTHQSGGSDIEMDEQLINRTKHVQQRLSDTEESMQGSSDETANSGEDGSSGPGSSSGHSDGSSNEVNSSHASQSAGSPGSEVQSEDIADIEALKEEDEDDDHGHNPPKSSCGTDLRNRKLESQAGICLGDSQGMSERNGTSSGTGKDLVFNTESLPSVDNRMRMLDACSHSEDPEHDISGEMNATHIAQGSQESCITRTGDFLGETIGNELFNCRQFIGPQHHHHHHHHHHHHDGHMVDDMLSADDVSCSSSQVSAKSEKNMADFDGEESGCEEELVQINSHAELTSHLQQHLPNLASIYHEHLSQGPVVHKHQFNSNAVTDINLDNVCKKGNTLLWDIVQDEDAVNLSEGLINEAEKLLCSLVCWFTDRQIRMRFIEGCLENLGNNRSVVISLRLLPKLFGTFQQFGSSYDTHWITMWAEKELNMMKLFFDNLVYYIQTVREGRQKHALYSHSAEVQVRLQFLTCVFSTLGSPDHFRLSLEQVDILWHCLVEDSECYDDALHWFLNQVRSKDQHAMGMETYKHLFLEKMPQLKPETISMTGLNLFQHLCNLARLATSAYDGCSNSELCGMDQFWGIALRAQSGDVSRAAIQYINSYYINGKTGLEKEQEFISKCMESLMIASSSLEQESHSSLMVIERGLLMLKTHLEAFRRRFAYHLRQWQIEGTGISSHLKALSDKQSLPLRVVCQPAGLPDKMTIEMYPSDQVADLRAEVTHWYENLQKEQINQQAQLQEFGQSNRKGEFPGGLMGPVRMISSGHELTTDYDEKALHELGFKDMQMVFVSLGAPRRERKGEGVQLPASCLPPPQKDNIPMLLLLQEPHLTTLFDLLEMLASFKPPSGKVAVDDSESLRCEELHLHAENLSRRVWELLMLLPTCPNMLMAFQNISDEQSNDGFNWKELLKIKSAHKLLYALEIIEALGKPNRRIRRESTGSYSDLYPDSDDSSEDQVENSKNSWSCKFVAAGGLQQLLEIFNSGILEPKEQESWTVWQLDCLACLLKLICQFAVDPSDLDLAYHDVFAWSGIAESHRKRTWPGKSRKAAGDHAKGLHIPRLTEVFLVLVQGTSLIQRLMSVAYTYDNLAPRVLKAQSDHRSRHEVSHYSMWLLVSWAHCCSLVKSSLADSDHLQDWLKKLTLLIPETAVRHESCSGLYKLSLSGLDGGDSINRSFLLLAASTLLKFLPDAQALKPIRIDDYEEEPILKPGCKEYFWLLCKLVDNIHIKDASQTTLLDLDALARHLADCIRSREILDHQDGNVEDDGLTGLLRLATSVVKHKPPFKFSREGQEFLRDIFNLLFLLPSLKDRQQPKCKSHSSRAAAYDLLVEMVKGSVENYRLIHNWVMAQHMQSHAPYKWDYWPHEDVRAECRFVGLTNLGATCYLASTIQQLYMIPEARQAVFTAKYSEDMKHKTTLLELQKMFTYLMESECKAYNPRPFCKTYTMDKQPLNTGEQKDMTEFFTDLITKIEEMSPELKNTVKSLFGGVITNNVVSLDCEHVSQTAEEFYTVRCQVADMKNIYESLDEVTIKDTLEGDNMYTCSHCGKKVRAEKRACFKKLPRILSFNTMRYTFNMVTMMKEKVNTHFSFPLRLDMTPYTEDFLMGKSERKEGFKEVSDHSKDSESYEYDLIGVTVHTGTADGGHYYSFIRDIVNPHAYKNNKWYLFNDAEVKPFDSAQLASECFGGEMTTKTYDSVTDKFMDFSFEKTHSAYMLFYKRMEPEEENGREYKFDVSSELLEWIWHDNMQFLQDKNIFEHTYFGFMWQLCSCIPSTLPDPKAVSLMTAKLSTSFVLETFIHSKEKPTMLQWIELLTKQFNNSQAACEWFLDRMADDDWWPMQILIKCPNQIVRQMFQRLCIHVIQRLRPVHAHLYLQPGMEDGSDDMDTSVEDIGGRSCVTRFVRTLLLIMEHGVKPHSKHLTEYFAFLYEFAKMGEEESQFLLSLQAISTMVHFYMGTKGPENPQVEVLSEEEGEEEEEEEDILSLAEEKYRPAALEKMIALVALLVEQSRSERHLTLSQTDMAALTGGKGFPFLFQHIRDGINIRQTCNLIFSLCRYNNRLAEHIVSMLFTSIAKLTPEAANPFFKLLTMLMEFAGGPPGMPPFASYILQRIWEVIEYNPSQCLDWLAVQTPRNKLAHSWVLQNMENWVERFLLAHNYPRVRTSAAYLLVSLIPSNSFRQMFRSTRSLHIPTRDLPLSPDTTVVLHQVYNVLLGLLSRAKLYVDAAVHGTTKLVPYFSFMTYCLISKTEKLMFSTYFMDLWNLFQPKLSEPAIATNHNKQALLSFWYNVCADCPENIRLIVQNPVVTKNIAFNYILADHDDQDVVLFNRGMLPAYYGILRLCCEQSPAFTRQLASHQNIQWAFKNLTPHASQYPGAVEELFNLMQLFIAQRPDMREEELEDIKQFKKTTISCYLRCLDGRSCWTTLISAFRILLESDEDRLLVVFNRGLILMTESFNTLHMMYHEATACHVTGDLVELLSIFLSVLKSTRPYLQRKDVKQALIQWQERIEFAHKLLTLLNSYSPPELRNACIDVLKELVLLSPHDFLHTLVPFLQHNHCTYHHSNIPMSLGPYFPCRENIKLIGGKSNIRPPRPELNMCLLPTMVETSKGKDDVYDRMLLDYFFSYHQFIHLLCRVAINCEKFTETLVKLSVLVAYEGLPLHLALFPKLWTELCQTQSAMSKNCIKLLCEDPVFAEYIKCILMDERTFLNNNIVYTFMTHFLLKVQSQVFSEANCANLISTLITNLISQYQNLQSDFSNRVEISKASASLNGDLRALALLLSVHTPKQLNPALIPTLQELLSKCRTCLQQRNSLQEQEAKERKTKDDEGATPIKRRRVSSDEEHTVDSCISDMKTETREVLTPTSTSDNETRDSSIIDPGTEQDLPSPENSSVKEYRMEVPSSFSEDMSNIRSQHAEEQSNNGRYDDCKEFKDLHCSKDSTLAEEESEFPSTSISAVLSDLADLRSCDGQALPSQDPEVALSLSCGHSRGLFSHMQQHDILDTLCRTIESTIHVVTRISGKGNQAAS

CC1(NC(=O)CCl)CCS(=O)(=O)C1 (stereo not given)
inactive: USP34 -0.257 | USP36 -0.302 | USP38 -0.653 | USP39 -0.0411 | USP4 -0.424
